In PubChem BioAssay (NCATS):
Records with an inconclusive call do not appear. Activity calls are given as the source filed them. Calls come from the whole dose curve; as a rule, active = well fitted cell-killing curve with a large enough effect; inconclusive = small, poorly fitted or top-dose-only effect, or effect the other way; inactive = flat fitted curve, though single readings scatter.

test: Identifying Small Molecule Inhibitors of Pancreatic Cancer Stem Cells (SN12C, Spheroid) (AID 1259360); conditions: Potency: SN12C spheroid viability; series mostly up to 46.1 µM; viability (% of control): at the top concentration;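 for viability (% of control): 100% = DMSO-treated cells and 0% = wells without cells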
Text: Progenitor-like cancer cells, often referred to as cancer stem cells (CSC), are believed to be the drivers of therapeutic resistance and rapid recurrence. CSCs are postulated to reside in specific niches characterized by low oxygen tension, limited nutrient supply, and high redox load. Selectively targeting CSC, alone or in combination with cytotoxic agents, as a means to produce durable remissions is an appealing concept. Modeling these cells in in vitro setting is an important step in finding new therapies and/or targets. Multiple reports highlight that forcing cells in culture into 3-dimensionaly architectures (spheroids) re-establishes key progenitor-like transcriptional signatures. Pancreatic cancer is among the diseases with the most dismal outlook which is driven, largely, by recurance following front-line therapies. […] In hopes of deriving new insight into the targeting of these pancreatic CSCs we examined three established pancreatic cancer cell lines in cytotoxicity assays versus a collection of approved and investigational drugs. Importantly, we screened these lines as traditional monolayer (2D) and spheroid (3D) formats to gain an appreciation of agents with differential activity.
Multicellular tumor spheroids from Panc1, MiaPaCa-2, and the primary low-passage tissue culture line SB.06 were seeded in stem cell media (SCM) in nonadherent 6-well plates coated with hydrogel (Corning Life Sciences, Chelmsford, Mass) and pancreatic spheres generated for 14 days before screening. Cells were seeded into 1536-well solid-bottom white tissue culture treated Greiner Bio One Plates (789173-F) using a MultiDrop Combi (Thermofisher Scientific) dispenser and a small sterile cassette. One column was media alone to be used as a :"no cells" control. The plates were then covered with sterilized stainless steel gasketed lids from Kalypsys. After allowing cells to attach for 4 hours, 23 nL of test compound or control (negative control DMSO and positive control 9.2 uM Bortezomib-final) were added from a 1536-well polypropylene compound source plate to each well using a 1536 head pin tool from Kalypsys. Cells were then incubated for 48 hours at 37C, 95% relative humidity and 5% CO2. After 48 hours, plates were removed from the incubator and 3 uL of CellTiter-Glo (Promega) was added using an Aurora Flying Reagent Dispenser Bioraptor. Plates were incubated at room temperature for 10 minutes prior to reading the luminescence on the Viewlux (PerkinElmer). The relative luciferase units are used to calculate the percent activity using the activity of DMSO in the cells and no cells columns for normalization of no inhibition and full inhibition respectively.
Potency is the fitted concentration of half-maximal effect.

| SMILES | viability (% of control) | Potency |
| --- | --- | --- |
| COc1cc2c(cc1OC)CC(=O)N(CCCN(C)C[C@H]1Cc3cc(OC)c(OC)cc31)CC2 | 113% (inactive) |  |
| C[C@@H](O[C@H]1OCCN(Cc2n[nH]c(=O)[nH]2)[C@@H]1c1ccc(F)cc1)c1cc(C(F)(F)F)cc(C(F)(F)F)c1 |  | 20.9 µM (active) |
| O=C(O)c1ccc(O)c2ncc(N3CCOCC3)cc12 | 105% (inactive) |  |
| Cn1cc(-c2ccc3nnc(Sc4ccc5ncccc5c4)n3n2)cn1 | 92.5% (inactive) |  |
| COc1nc(C)cnc1NS(=O)(=O)c1cccnc1-c1ccc(-c2nnco2)cc1 | 91.8% (inactive) |  |
| CC(O)=C(C#N)C(=O)Nc1ccc(C(F)(F)F)cc1 | 90.3% (inactive) |  |
| CC(=O)NCCC(=O)N[C@@H](CCC(N)=O)C(=O)N[C@@H](CO)C(=O)N[C@@H](CCC(N)=O)C(=O)N[C@@H](CCC(N)=O)C(=O)N[C@H](C(=O)N[C@@H](Cc1ccccc1)C(=O)N[C@]1(C)CCCCCCC=CCCC[C@@](C)(C(=O)N[C@@H](CCC(N)=O)C(=O)N[C@@H](CC(N)=O)C(N)=O)NC(=O)[C@H](CC(C)C)NC(=O)[C@H](CC(C)C)NC(=O)[C@@H](CCCNC(=N)N)NC(=O)[C@H](Cc2c[nH]c3ccccc23)NC(=O)[C@H](CC(C)C)NC(=O)[C@H](CC(N)=O)NC1=O)[C@H](C)O | 111% (inactive) |  |
| O=C(Nc1ccc(OC(F)(F)F)cc1)c1sccc1NCc1ccnc2ccccc12 |  | 23.5 µM (active) |
| Cc1cccc(Nc2nc(N[C@@H]3CCCC[C@H]3N)ncc2C(N)=O)c1 | 83.7% (inactive) |  |
| CC(C)n1c(C=C[C@H](O)C[C@H](O)CC(=O)O)c(-c2ccc(F)cc2)c2ccccc21 | 84.1% (inactive) |  |
| CC1=C[C@@H]2[C@@H]([C@@H](O)C[C@@]3(C)[C@H]2C[C@@H](C)[C@]3(O)C(=O)CO)[C@@]2(C)Cc3cnn(-c4ccccc4)c3C=C12 |  | 26.4 µM (active) |
| CN(C)CCN(C)C(=O)c1ccc(NC(=O)Nc2ccc(-c3nc(N4CCOCC4)c4ccn(CC(F)(F)F)c4n3)cc2)cc1 |  | 0.264 µM (active) |
| NC(=O)c1ccc(N(C(N)=O)c2c(F)cccc2F)nc1-c1ccc(F)cc1F | 92.6% (inactive) |  |
| COc1cccc(OC)c1-c1cc(C(=O)NC2(C(=O)O)C3CC4CC(C3)CC2C4)nn1-c1ccnc2cc(Cl)ccc12 (centres undefined) | 92.1% (inactive) |  |
| CCCCOCCOc1nc(-c2ccc(C(=O)O)c(F)c2)sc1C | 104% (inactive) |  |
| CCC=CC[C@H]1C(=O)CC[C@@H]1CC(=O)OC | 106% (inactive) |  |
| COC(=O)Nc1ccc(-c2nc(N3CCOCC3)c3cnn(C4CCN(C(=O)OC)CC4)c3n2)cc1 |  | 1.05 µM (active) |
| COc1ccc2c(c1)CC[C@H]1[C@@H]2CC[C@]2(C)[C@@H](NCCCCCCN3C(=O)C=CC3=O)CC[C@H]12 |  | 20.9 µM (active) |
| CCOC(=O)[C@@H](N)CCC(=O)N[C@@H](CSCc1ccccc1)C(=O)N[C@@H](C(=O)OCC)c1ccccc1 | 92.6% (inactive) |  |
| O=C1C(CCC(O)c2ccc(F)cc2)C(c2ccc(O)cc2)N1c1ccc(F)cc1 (centres undefined) | 92.1% (inactive) |  |
| Cc1nn(Cc2ccccc2Cl)c(C)c1CN(C)CC(O)COc1ccc(Cl)cc1 (centres undefined) | 93.2% (inactive) |  |
| CCC(=O)N1CCN(c2ccc(-n3c(=O)ccc4cnc5ccc(-c6cnc7ccccc7c6)cc5c43)cc2C(F)(F)F)CC1 |  | 0.0526 µM (active) |
| CNC(=O)c1cc(Oc2ccc(NC(=O)Nc3ccc(Cl)c(C(F)(F)F)c3)c(F)c2)ccn1 |  | 18.7 µM (active) |
| CC(C)(C)c1[nH]cnc1C=c1[nH]c(=O)c(=Cc2ccccc2)[nH]c1=O |  | 14.8 µM (active) |
| COc1c(C)cnc(Cn2cnc3c(Cl)nc(N)nc32)c1C |  | 0.264 µM (active) |
| OCCn1cc(-c2ccc3c(c2)CCC3=NO)c(-c2ccncc2)n1 | 91.9% (inactive) |  |
| CN1C(=O)C(Cc2c[nH]c3ccccc23)NC1=S (centres undefined) | 95.3% (inactive) |  |
| CCNC(=O)c1noc(-c2cc(C(C)C)c(O)cc2O)c1-c1ccc(CN2CCOCC2)cc1 |  | 0.0074 µM (active) |
| CN(C)CCCNC(=O)c1ccc(-c2cc(O)c3ncccc3c2)cc1 | 98.9% (inactive) |  |
